Source: PubChem (The Scripps Research Institute Molecular Screening Center)
DAX1 inh-1: DAX1 (NR0B1) inhibition, primary screen; AID 652010; inhibition, % at 6.8 µM; HEK293T StAR-luciferase reporter, SF-1/DAX-1 repression relief; hit rate 1.1% among 370,000;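 active means inhibition above the mean over all tested compounds plus 3 SD, cut at about 3.6% in these data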;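 further: 0% = DAX-1 cells with DMSO and 100% = cells lacking DAX-1 with DMSO; higher inhibition means more luminescence from relief of DAX-1 repression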
DAX1 inh-2: NR0B1 (DAX1) inhibition; P51843; HEK293 Gal4-DAX1 luciferase reporter, luminescence; inhibition, % at 6.75 µM; hit rate 0.99% among 340,000;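 active means inhibition above the mean over all tested compounds plus 3 SD, cut at about 4.2% in these data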;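 further: 0% = DAX1-transfected cells with DMSO and 100% = empty-vector control cells with DMSO; inhibition shows as a rise in luminescence from relieved DAX1 repression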
Target sequence (P51843 207-470 limits assumed): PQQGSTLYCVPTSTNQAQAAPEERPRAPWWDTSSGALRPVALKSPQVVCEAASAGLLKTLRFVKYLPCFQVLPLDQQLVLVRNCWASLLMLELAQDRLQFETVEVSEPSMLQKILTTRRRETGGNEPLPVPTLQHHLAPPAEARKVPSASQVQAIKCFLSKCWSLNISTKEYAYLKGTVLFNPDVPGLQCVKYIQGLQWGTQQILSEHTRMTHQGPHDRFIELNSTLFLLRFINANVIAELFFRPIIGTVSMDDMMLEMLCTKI
SMARCA2 activ: increases SMARCA2 function in MMTV reporter cells | hit rate 1% among 370,000 | activation, % at 9.1 µM | MG213 cells, MMTV-luciferase reporter, dexamethasone, overnight | AID 652017; in the data active means activation above about 7.8%;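 further: 0% = vehicle wells and 100% = reference activator wells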
hgDAF12 agonist: activates the H. glycines DAF-12 receptor ligand-binding domain; HEK293 GAL4-hgDAF12 UAS-luciferase reporter, agonist luminescence; normalized to butyrate control; activation, % at 6.8 µM; hit rate 1.8% among 370,000; AID 687014;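 active means activation above a cutoff set at the mean of all screened compounds plus 3 SD, cut at about 10% in these data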;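 further: 0% = DMSO wells and 100% = sodium butyrate wells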
hcDAF12 agonist: H. contortus DAF-12 activation, primary screen; activation, % at 6.8 µM; AID 652067; hit rate 1.4% among 370,000; HEK293 hcDAF-12 lit1-tk-luc reporter, luminescence; 0% DMSO, 100% Δ7-dafachronic acid;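 active means activation above the mean of all tested compounds plus 3 SD, cut at about 5.5% in these data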;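 further: 100% = response to 3 µM Δ7-dafachronic acid high control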
ssDAF12 agonist: S. stercoralis DAF-12 activation, primary screen; activation, % at 6.8 µM; hit rate 1% among 370,000; HEK293 ssDAF-12/GRIP1 lit1-tk-luc reporter, luminescence; % of 3 µM dafachronic acid response;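 active means activation above the mean over all tested compounds plus 3 SD, cut at about 0.9% in these data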;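 further: 0% = DMSO-only wells and 100% = 3 µM delta7-dafachronic acid wells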
SMARCA2 act conf: SMARCA2 activation, confirmation screen; shares compounds with SMARCA2 activ; MG213 cells, MMTV-luciferase with dexamethasone, luminescence, overnight; MG213 cells expressing E1A, Rb sequestered; DMSO wells 0%, reference activator 100%; activation, % at 9.1 µM; hit rate 30% among 3,500;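 active means activation above its plate's cutoff, the mean activation of tested wells plus 3 SD, cut at about 7.9% in these data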
VP16 Luc act: GAL4-VP16 reporter activation counter-screen. activation, % at 9.1 µM. AID 686939. HEK293 GAL4-VP16 pG5luc reporter, luciferase luminescence; scaled: DMSO wells 0%, SAHA wells 100%. shares compounds with SMARCA2 activ. hit rate 41% among 3,500;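 active means activation above the solvent-only control well mean plus 3 SD, averaged across control plates, cut at about 5.2% in these data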
* marks the source's active call; other numbers are inactive results; nt = no result shown. The list is not random: actives were taken first. Their share in the collection is about 4.8%.

SMILES | DAX1 inh-1 | DAX1 inh-2 | SMARCA2 activ | hgDAF12 agonist | hcDAF12 agonist | ssDAF12 agonist | SMARCA2 act conf | VP16 Luc act
C=CCCC1CN(Cc2ccc(OC)cc2)S(=O)(=O)c2c(cccc2N(C)S(=O)(=O)c2ccc(C)cc2)O1 (configuration not stated) | -1 | nt | -3 | -1 | -3 | -1 | nt | nt
O=C(CSc1ncnc2c1cnn2-c1ccccc1)Nc1ccccc1 | 1 | -1 | -3 | 1 | 1 | -1 | nt | nt
CCn1cnc2cc(NCc3nc4ccccc4n3Cc3ccccc3)ccc21 | 0 | 1 | -1 | -2 | -1 | -2 | nt | nt
CCc1cc2c(nc1CC)CCCN2S(=O)(=O)c1ccc(C)cc1 | -2 | nt | -5 | -4 | -1 | -2 | nt | nt
O=C(Nc1nc(-c2cc3ccccc3oc2=O)cs1)c1ccco1 | 2 | 2 | 17* | 5 | 1 | -2 | -1 | 2
CCN1CCN(CCOc2cccc(Oc3ccccc3)c2)CC1 | 0 | -1 | 8.0* | 3 | 0 | -1 | -3 | 1
CCCC(=O)N1CCC1(C)C(=O)Nc1ccccc1-c1ccccc1 (configuration not stated) | -1 | nt | 2 | 2 | -1 | -1 | nt | nt
CCN(CC)C(=N)/C(C#N)=N/Nc1ccccc1 | 1 | nt | 13* | 0 | 1 | -1 | 7 | 1
CC(=O)Nc1nnc(Cc2ccccc2)s1 | 0 | 1 | 13* | 4 | 0 | -1 | 2 | 1
O=C(c1ccccc1)N1N=C(c2ccccc2)CC1c1ccccc1 (configuration not stated) | 0 | -1 | 2 | 0 | 3 | -1 | nt | nt
CCOC(=O)c1nc2ccccc2c(=O)[nH]1 | 2 | 1 | 9.3* | 7 | 2 | -1 | 4 | 2
COc1ccc(/C=N/NC(=O)c2ccn[nH]2)cc1COc1ccc(F)cc1 | 0 | -2 | 8.4* | 2 | 0 | -1 | 3 | 1
COc1ccc(C(=O)Nc2nc3ccccc3[nH]2)cc1OC | 2 | 0 | 11* | 7 | 2 | -1 | 6 | 10*
N#Cc1ccc(CSc2ccccn2)c(Cl)c1 | 0 | 0 | 2 | 3 | 1 | -1 | nt | nt
CCN(CC)C(=O)CCc1nnc(Cc2cccc(C(F)(F)F)c2)o1 | 1 | 2 | 16* | 13* | 2 | 1 | 3 | 9.2*
CCOc1ccc(N=C(/C(C(=O)C(=O)N2CCOCC2)=C(\O)c2ccccc2)c2ccccc2)cc1 | 2 | 4 | 9.2* | 12* | 4 | 0 | 7 | 6.1*
O=C(COC(=O)c1cccc(NC(=O)c2ccco2)c1)c1ccc(Br)cc1 | 0 | -1 | 8.1* | 3 | -1 | -2 | 9.5* | 4
CCCCS(=O)(=O)NCC1CCN(C(=O)C(=O)c2cc3ccccc3o2)CC1 | 0 | nt | -5 | -2 | -1 | -1 | nt | nt
CC(C)c1onc(C(=O)Nc2sc3c(c2C#N)CCC3)c1[N+](=O)[O-] | 0 | 2 | 2 | -2 | 1 | -1 | nt | nt
CCCCn1c(N)c(N(CC(C)C)C(=O)c2oc3ccc(OCC)cc3c2C)c(=O)[nH]c1=O | -2 | 0 | -3 | -3 | 1 | -1 | nt | nt
CN1OC[C@@H]2CN(C(=S)NCCc3ccccc3)[C@H](c3ccc(-n4ccnc4)cc3)C[C@@H]21 | 0 | nt | 8.4* | -1 | 0 | -1 | 1 | 1
NC(=O)c1cc(N)ccc1N1CCCC1 | 0 | 0 | -1 | -1 | -2 | -1 | nt | nt
COc1ccc(Br)c(C(=O)Nc2nc3ccccc3[nH]2)c1 | 1 | 1 | 8.8* | 3 | 1 | -1 | 7.8* | 2
Cc1cc(C)c(S(=O)(=O)c2cccc(Cl)c2)c(=O)[nH]1 | 0 | 0 | 11* | -2 | -1 | -1 | -3 | 0
Cc1cc(N2CCC(C(=O)NC3CC3)CC2)nc(-c2ccccc2)n1 | 0 | -2 | -2 | 0 | 0 | -1 | nt | nt
SMILES | DAX1 inh-1 | DAX1 inh-2 | SMARCA2 activ | hgDAF12 agonist | hcDAF12 agonist | ssDAF12 agonist | SMARCA2 act conf | VP16 Luc act
COCCCNC(=O)C[C@H]1C[C@H](C(=O)N2CCOCC2)[C@@]2(CCC3CCCC3)c3[nH]c4ccc(Cl)cc4c3CCN2C1=O | 3 | 1 | 10* | 1 | 1 | -1 | 2 | 1
COc1ccc(C2CC(=O)C(c3cccc(C)c3)=CN2Cc2ccccc2)cc1 (configuration not stated) | -1 | nt | 0 | -1 | -3 | -1 | nt | nt
CN(Cc1ccccc1Cl)C(=O)CN1C(=O)C2(OCCCO2)c2ccccc21 | 1 | nt | -3 | -2 | -3 | -1 | nt | nt
Cc1ccc2nc(-c3ccc(N4C(=O)CC(N5CCN(CCO)CC5)C4=O)cc3)sc2c1 (configuration not stated) | 1 | 0 | 8.6* | 9 | 4 | 0 | 6 | 5
CCS(=O)(=O)c1c([N+](=O)[O-])ncn1C | 0 | 0 | 15* | 3 | 0 | -1 | 12* | 2
O=C(Nc1ccccc1Cl)c1ccn[nH]1 | 1 | 2 | 8.2* | 4 | 0 | 0 | 3 | 2
Cc1nc(NCCC(C)C)c2nnn(Cc3ccccc3)c2n1 | 0 | 1 | -4 | 2 | 0 | -2 | nt | nt
CN(C)S(=O)(=O)c1cccc(C(=O)NCCNC(=O)c2cccc(S(=O)(=O)N(C)C)c2)c1 | 0 | -1 | -1 | -2 | -1 | -1 | nt | nt
CCC(C)c1ccc(N(C(=O)c2ccco2)C(C(=O)NC2CCCC2)c2cccnc2)cc1 (configuration not stated) | 0 | -1 | 8.1* | 3 | -2 | 0 | 4 | 5.2*
CCCN1CNc2c(c(=O)[nH]c(=S)n2CCc2c(Cl)cccc2Cl)C1 | nt | nt | nt | -2 | -2 | -1 | nt | nt
CS/C(=N\N(C)C(N)=O)c1ccccc1 | 0 | 2 | 8.4* | -1 | -2 | -1 | 1 | 0
C[C@H](CO)N1C[C@H](C)[C@H](CN(C)C(=O)Nc2cccc3ccccc23)Oc2ncc(Br)cc2C1=O | 0 | nt | -2 | 0 | 1 | 0 | nt | nt
COC(=O)c1cc(C(c2ccccc2O)C2CCCO2)n2cccc(C(C)(C)C)c12 (configuration not stated) | -2 | nt | 0 | 2 | -4 | 0 | nt | nt
Cc1ccc(CN2CCCCC(NC(=O)c3ccc(N(C)C)cc3)C2=O)cc1 (configuration not stated) | 1 | nt | 1 | 5 | -2 | -1 | nt | nt
Cc1c(C)c2ccc(OCC(=O)Nc3ccccn3)cc2oc1=O | 4 | 4 | 12* | 3 | 1 | 0 | 6 | 5.6*
CN(Cc1cc(=O)[nH]c2ccccc12)C(=O)c1ccccc1 | 0 | 1 | 9.4* | 3 | 5 | 0 | 0 | 1
